Bioassay records deposited in PubChem by National Center for Advancing Translational Sciences (NCATS).
SMN2 splice enh: qHTS Assay for Enhancers of SMN2 Splice Variant Expression; HEK293 SMN2-luciferase splicing reporter, luminescence, 30-36 h; Potency, µM (top dose mostly 46.1 µM), for inactives: top-dose activity change, positive = activation, hits mostly activators; 210,000 tested, 2.8% active; also: % of control where 0% means no effect; nearly all actives have a fitted effect of over 55% in size
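qHTS luciferase splicing reporter: luminescence rises when SMN2 exon 7 is included in transfected HEK293 cells. Compound exposure lasted 30-36 h at 37C, with 4.5 mM final sodium butyrate as control, followed by a ONE-Glo read.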
ELG1 genotox: qHTS screen for small molecules that induce genotoxicity in human embryonic kidney (HEK293T) cells expressing luciferase-tagged ELG1; Potency, µM (highest dose often 46 µM), without a hit: top-dose activity change, positive = activation, actives largely listed as activators; HEK293T ELG1-luciferase reporter, luminescence, 16 h; 330,000 tested, 1.3% active; also: % of control where 0% means no effect; nearly all actives have a fitted effect of over 60% in size
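After overnight (16 hr) compound treatment at 37 °C, ELG1-luciferase HEK293T cells were lysed with ONE-Glo; luminescence quantified 30 min later at room temperature.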
Luc counter: Counterscreen for Luciferase (Kinase-Glo TM) Inhibition; Luciferin 4-monooxygenase (Photuris pensylvanica), Q27757; Kinase-Glo luciferase, ATP luminescence, 8 min; Potency, µM (doses to about 38.3 µM), inactives show at the highest dose activity change, negative = inhibition, hits mostly inhibitors; 200,000 tested, 0.28% active; AID 1379, 2008; also: % is scaled to controls: 0 for no effect and ±100 for the full control effect; nearly all actives have a fitted effect of over 60% in size
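Substrate mix (final 50 mM imidazole pH 7.2, 50 mM KCl, 7 mM MgCl2, 10 uM ATP, 0.01% Tween 20, 0.05% BSA) plus pin-tool compound, then Kinase-Glo detection mix; 8 min ambient, luminescence read.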
NPC1 promoter act: qHTS Assay for NPC1 Promoter Activators. Huh7 NPC1 promoter luciferase reporter, 24 h. Potency, µM (series often up to 9.22 µM), for the others: top-dose activation, hits mostly activators. 320,000 tested, 2.4% active. AID 485313, 2010; also: % of control where 0% means no effect; nearly all actives have a fitted effect of over 60% in size
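In 1536-well qHTS, Huh7 cells harboring an NPC1 promoter–luciferase construct received compound for 24 h; activation was quantified by luminescence following luciferase reagent addition.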
Rab9 prom act: qHTS Assay for Rab9 Promoter Activators. Huh7 Rab9 promoter-luciferase reporter, luminescence, 24 h. AID 485297, 2010. Potency, µM (titrated, usually from 9.22 µM), for inactives: top-dose activation, negative = inhibition, actives largely listed as activators. 320,000 tested, 2.8% active; also: % of control where 0% means no effect; nearly all actives have a fitted effect of over 60% in size
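Luciferase signal after 10 min detection reagent at ambient indicates Rab9 promoter upregulation; stably transfected Huh7 cells were treated 24 h with compound in DMSO at 37 °C, 5% CO2.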
FLuc modulator: qHTS profiling assay for firefly luciferase inhibitor/activator using purifed enzyme and Km concentrations of substrates (counterscreen for miR-21 project); AID 588342, 2011; Luciferin 4-monooxygenase (Photinus pyralis), P08659; purified FLuc, Km substrates, luminescence inhibition; 360,000 tested, 6.9% active; Potency, µM (titrated, usually from 57.5 µM), for the others: top-dose activity change, negative = inhibition, actives largely listed as inhibitors;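 also: plate controls were vehicle for no effect and reference inhibitor for full effect; nearly all actives have a fitted effect of over 55% in size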
Target sequence (P08659 whole entry, looked up): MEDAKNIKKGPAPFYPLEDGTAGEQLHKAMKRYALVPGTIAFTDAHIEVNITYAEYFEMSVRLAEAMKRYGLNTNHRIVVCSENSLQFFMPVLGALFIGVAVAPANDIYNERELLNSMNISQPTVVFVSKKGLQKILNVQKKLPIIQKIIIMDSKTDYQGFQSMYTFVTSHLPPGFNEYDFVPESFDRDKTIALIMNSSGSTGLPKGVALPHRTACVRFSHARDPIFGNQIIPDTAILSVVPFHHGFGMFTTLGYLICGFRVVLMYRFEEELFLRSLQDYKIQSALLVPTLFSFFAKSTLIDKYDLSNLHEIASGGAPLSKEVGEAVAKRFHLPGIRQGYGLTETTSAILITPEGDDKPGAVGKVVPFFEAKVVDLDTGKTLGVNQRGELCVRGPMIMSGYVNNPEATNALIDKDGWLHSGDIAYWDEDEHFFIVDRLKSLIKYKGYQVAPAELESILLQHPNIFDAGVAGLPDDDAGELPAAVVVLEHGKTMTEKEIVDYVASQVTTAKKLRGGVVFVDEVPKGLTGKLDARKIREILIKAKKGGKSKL
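Purified P. pyralis luciferase, 10 nM final, with Km-level 10 uM D-luciferin and 10 uM ATP in 50 mM Tris acetate pH 7.5, 10 mM Mg acetate, 0.01% Tween-20, 0.05% BSA; 6-point qHTS titration about 60 µM downward; luminescence read.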
An asterisk follows results filed as active; ? = inconclusive; / = no result shown; [ ] = dose if it differs, or a comment. An excerpt weighted towards active compounds, which were near 7.5% of everything screened. Calls follow the shape of the dose curve; as a rule, active = well fitted curve in the direction sought with a large enough effect; inconclusive = small, poorly fitted or top-dose-only effect, or another doubt; inactive = no such curve, though single readings can be large; an effect the other way counts as inactive or inconclusive. Potency is read from the fitted curve at half-maximal effect.

SMILES	SMN2 splice enh	ELG1 genotox	Luc counter	NPC1 promoter act	Rab9 prom act	FLuc modulator
CC(=O)Nc1ccc(S(=O)(=O)N2CCN(Cc3cccc([N+](=O)[O-])c3)CC2)cc1	-24%	-7%	3%	-6%	-2%	0%
Cc1ccc(-c2nnc(COc3cccc(-n4cnnn4)c3)o2)cc1	-10%	8%	2%	4%	12%	19µM*
N/C(=N\OC(=O)Cc1ccccc1)c1ccccn1	20%	10%	-5%	12%	11%	17µM*
O=C(O)c1cccc(NC(=O)C2C3C=CC(C3)C2C(=O)OCC(F)(F)C(F)F)c1 (stereo not drawn)	-7%	6%	1%	-2%	5%	17µM*
O=C(COC(=O)Cc1ccc(S(=O)(=O)N2CCOCC2)s1)NCc1ccc(Cl)cc1	-27%	2%	-2%	0%	2%	6%
Clc1ccc(Nc2ncnc3c2cnn3-c2ccccc2)cc1	43%	12µM*	2%	?	?	13µM*
O=C(Nc1ccc(Cl)c(-c2nc3ccccc3o2)c1)c1cccc2c(Cl)cccc12	3%	/	/	/	/	-2%
Cc1cc(N)c(-n2cc3c(=O)n(C)c(=O)n(C)c3c2)cc1C	?	?	-17%	16%	?	17µM*
O=C(O)c1ccc(N/N=C/c2ccc(-c3ccccc3)cc2)cc1	4µM*	?	-2%	?	0.32µM*	0.48µM*
COc1ccccc1C(=O)N1CCc2ccccc21	-8%	5%	-1%	-6%	-1%	5%
O=C(NC(=S)Nc1ccc(N2CCOCC2)cc1)c1ccco1	16µM*	?	-11%	2.8µM*	?	?
CCOC(=O)c1cc(-c2ccc(C)cc2)nn1Cc1ccccc1	?	/	/	/	/	7.6µM*
O=C(Cn1cnnn1)NC1CCCN(Cc2ccccc2F)C1 (stereo not drawn)	/	0%	/	-2%	0%	-1%
O=C(N/N=C/C(Cl)=C\c1ccccc1)c1cccs1	/	?	/	2.5µM*	2µM*	2.7µM*
CC(=O)Nc1cccc(NC(=O)c2oc3ccccc3c2C)c1	11µM*	?	7%	3.2µM*	3.5µM*	6µM*
O=C(CCC1N=C2c3ccccc3N=C(SCc3ccc(Cl)cc3)N2C1=O)NCc1cccs1 (stereo not drawn)	/	/	/	/	/	2%
CCn1c(NC(=O)c2ccccc2)nc2ccccc21	/	12%	/	27%	?	17µM*
O=C(Nc1ccccn1)c1cccs1	30%	/	-22%	/	/	?
O=C(Nc1cc2c3c(c1)CC(=O)N3CCC2)c1ccc(Br)cc1	/	11%	/	0%	0%	15µM*
COc1ccc(C2=NCC(CSc3nnnn3C)S2)cc1 (stereo not drawn)	-19%	?	-3%	2%	15%	?
O=C(c1ccc(-c2cc(Cl)ccc2Cl)o1)N1CCOCC1	12%	18%	-9%	3%	26%	?
COc1ccc(Cl)cc1NC(=O)CN1C(=O)NC(Cc2c[nH]c3ccccc23)C1=O (stereo not drawn)	/	-1%	/	/	/	/
Cc1cc(C)nc(Nc2n[nH]c(-c3ccccc3Cl)n2)n1	14µM*	?	-7%	?	?	6.7µM*
CCOC(=O)C1(Cc2cccc(OC)c2)CCN(C2CCOCC2)CC1	/	?	-4%	?	?	3µM*
O=C(Nc1ccccc1)C1=C[C@@H](c2coc3ccccc3c2=O)C[C@@H](OCCCCO)O1	/	-7%	/	-2%	12%	2%
SMILES	SMN2 splice enh	ELG1 genotox	Luc counter	NPC1 promoter act	Rab9 prom act	FLuc modulator
Cc1c(C)c(C)c(CC2(C)CSC2)c(CC2(C)CSC2)c1C	-12%[9.22 µM]	/	-3%[7.66 µM]	/	/	/
CC(=O)Nc1ccc(NC(=O)c2ccc(-n3c(C)ccc3C)cc2)cc1	/	?	6%	-5%	-4%	21µM*
Nc1ccc(N=Nc2ccccc2)c2ccccc12	/	0%	/	?	2%	17µM*
CCc1onc(C)c1C(=O)Nc1ccc2c(c1)OCO2	/	1%	/	-1%	-6%	2%
Cc1[nH]c2ccccc2c1-c1nc2ccccc2[nH]1	16%	?	-2%	24%	13%	27µM*
COc1ccc(-c2nnc(N)s2)cc1	11%	?	-2%	22%	23%	17µM*
COc1cccc(NC(=O)C2CCN(S(=O)(=O)c3cccc4nonc34)CC2)c1	-8%	/	/	/	/	2%
Cc1cnc(C(=O)Nc2ccc3c(c2)CCC3)cn1	11µM*	?	-5%	?	0.5µM*	2.4µM*
Cc1c(/C=C/C(=O)c2ccccc2O)cnn1C	16µM*	?	?	3.5µM*	2.5µM*	1.3µM*
CCOC(=O)C1(CC)NC(c2ccc(OC)c(OC)c2)C2C(=O)N(c3cccc(C(C)=O)c3)C(=O)C21 (stereo not drawn)	/	-7%	/	8%	5%	-1%
CCCc1nn2c(=O)cc(COC(=O)c3ccccc3NC(=O)c3ccc(OCC)cc3)nc2s1	/	/	/	/	/	-12%
Cc1ccc(C)c(N2CCN(C(=O)Cn3cnc4onc(-c5ccc(F)cc5)c4c3=O)CC2)c1	/	/	/	/	/	4%
CCCOc1ccc(-c2nc(-c3ccc(N)cc3)cs2)cc1	/	5%	/	24%	?	7.6µM*
O=C(N/C(=C\c1cccc(Br)c1)C(=O)N1CCOCC1)c1ccco1	/	-4%	/	2%	12%	-1%
CCC(=O)Nc1ccccc1C(=O)OCC(=O)c1ccc2ccccc2c1	-11%	-5%	-4%	10%	15%	15µM*
CC(CCc1ccccc1)NC(=O)Cn1c(=O)nc(-c2ccccc2F)c2cc(Cl)ccc21 (stereo not drawn)	/	/	/	/	/	-6%
Cc1ccc(C(=O)N2CCCN(c3nc4cc5c(cc4cc3C#N)OCO5)CC2)cc1	/	-3%	/	0%	7%	-13%
Nc1ncnc2c1ncn2[C@@H]1O[C@H](CNC(=O)[C@H](N)Cc2cscn2)[C@@H](O)[C@H]1O	/	-1%	/	/	/	/
Cc1ccc(NC(=O)C(=O)Nc2ccccn2)cc1	1.6µM*	?	?	?	0.32µM*	0.54µM*
O=C(Nc1cccnc1)c1coc(=O)c2ccccc12	-4%	1%	2%	-10%	-1%	1%
